Experimental data published in PubChem BioAssay (EPA / NIEHS).
The source made the active and inactive calls. Rule for the calls: active = hit-call score of the fitted dose curve at least 0.9, where 1 is the maximum; inactive = score below 0.9.

How the values were obtained:
[1] = Tanguay_ZF_120hpf_MO24: Oregon State University Tanguay Lab 24 Hour Post-fertilization zebrafish Assay for Mortality (AID 2284389)
Method in brief: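 Dechorionated wild-type zebrafish embryos, 1 per well, statically exposed from 6 hpf at 28C, 0.64% DMSO final. Mortality scored as binary present/absent at 24 hpf by brightfield microscopy, relative to DMSO.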

[2] = Tanguay_ZF_120hpf_AXIS: Oregon State University Tanguay Lab 120 Hour Post-fertilization zebrafish Assay for Axial Malformation (AID 2284398)
Method in brief: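 Dechorionated 5D wild-type zebrafish embryos exposed statically, one per well, from 6 to 120 hpf at 28C, 0.64% DMSO. Axial malformation scored as present/absent by brightfield microscopy at 120 hpf; dead embryos not scored.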

[3] = Tanguay_ZF_120hpf_MORT: Oregon State University Tanguay Lab 120 Hour Post-fertilization zebrafish Assay for Mortality (AID 2284399)
Method in brief: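 Dechorionated wild-type Tropical 5D zebrafish embryos, one per well from 6 hpf, static exposure to 120 hpf at 28C in sealed dark plates, 0.64% DMSO final. Mortality scored as binary by brightfield at 24 and 120 hpf.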

[4] = Tanguay_ZF_120hpf_EDEM: Oregon State University Tanguay Lab 120 Hour Post-fertilization zebrafish Assay for Edema Malformation (AID 2284400)
Method in brief: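 Dechorionated Tropical 5D wild-type embryos, one per well, statically exposed from 6 to 120 hpf at 28C in 0.64% DMSO. Edema scored present/absent by brightfield microscopy at 120 hpf; dead embryos not scored; fit versus DMSO.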

[5] = Tanguay_ZF_120hpf_ANY: Oregon State University Tanguay Lab 120 Hour Post-fertilization zebrafish Assay for Any Mortality and Malformation (AID 2284404)
Method in brief: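 Dechorionated Tropical 5D wild-type embryos, one per well from 6 hpf, static exposure in sealed, dark plates at 28C until 120 hpf, 0.64% DMSO final. Brightfield scoring of mortality and malformations as binary presence/absence, pooling 13 morphology endpoints.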

[6] = CCTE_Padilla_ZF_Score.Craniofacial: CCTE's 144 Hour Post-fertilization zebrafish Assay Score for Craniofacial Malformation, Padilla Lab (AID 2284405)
Method in brief: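 Wild-type zebrafish embryos (with chorions), one per well in 10% Hanks', were dosed at 6–8 hpf in sealed plates and kept at 26C. They were rinsed at 5 dpf. At 6 dpf two blinded assessors scored craniofacial malformations by brightfield stereomicroscopy.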

[7] = CCTE_Padilla_ZF_Score.Edema: CCTE's 144 Hour Post-fertilization zebrafish Assay Score for Edema Malformation, Padilla Lab (AID 2284406)
Method in brief: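 Wild-type zebrafish embryos, one per well in Hanks' solution, dosed at 6-8 hpf, sealed and reared at 26C on a 14:10 h cycle; rinsed on 5 dpf. At 6 dpf, blinded assessors scored edema by stereomicroscopy.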

[8] = CCTE_Padilla_ZF_Score.Spine: CCTE's 144 Hour Post-fertilization zebrafish Assay Score for Spine Malformation, Padilla Lab (AID 2284407)
Method in brief: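 Wild-type zebrafish embryos, one per well in Hanks' solution, dosed at 6–8 hpf in sealed plates at 26C, 14:10 h light:dark; rinsed at 5 dpf. Two blinded assessors scored spinal defects by stereomicroscopy at 6 dpf; fitted versus DMSO.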

[9] = CCTE_Padilla_ZF_Score.Swim_bladder: CCTE's 144 Hour Post-fertilization zebrafish Assay Score for Swim Bladder Malformation, Padilla Lab (AID 2284408)
Method in brief: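 Wild-type zebrafish embryos, one per well in 10% Hanks', dosed at 6–8 hpf, sealed, reared at 26C and rinsed at 5 dpf. Blinded assessors scored uninflated swim bladder by stereomicroscopy at 6 dpf, relative to DMSO.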

[10] = Tanguay_ZF_120hpf_TCHR: Oregon State University Tanguay Lab 120 Hour Post-fertilization zebrafish Assay for Touch Responsive (AID 2284403)
Method in brief: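 Dechorionated Tropical 5D wild-type zebrafish embryos, one per well from 6 hpf, were statically exposed to 120 hpf at 28 °C (0.64% DMSO). Touch response was scored present/absent at 120 hpf and not scored in dead larvae.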

[11] = Tanguay_ZF_120hpf_CRAN: Oregon State University Tanguay Lab 120 Hour Post-fertilization zebrafish Assay for Craniofacial Malformation (AID 2284397)
Method in brief: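 Dechorionated Tropical 5D wild-type zebrafish embryos, one per well, were statically exposed from 6 to 120 hpf at 28C in 0.64% DMSO, with 5uM trimethyltin chloride as positive control. Craniofacial malformation was scored present/absent by brightfield microscopy, relative to DMSO.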

[12] = Tanguay_ZF_120hpf_DP24: Oregon State University Tanguay Lab 24 Hour Post-fertilization zebrafish Assay for Delayed Development (AID 2284390)
Method in brief: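 Dechorionated 5D wild-type zebrafish embryos exposed statically from 6 hpf, one per well, 0.64% DMSO final, 28 C, sealed and dark. Developmental progression scored at 24 hpf by brightfield as binary present/absent; dead embryos excluded.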

[13] = Tanguay_ZF_120hpf_BRN: Oregon State University Tanguay Lab 120 Hour Post-fertilization zebrafish Assay for Brain Region Malformation (AID 2284402)
Method in brief: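 Dechorionated wild-type Tropical 5D zebrafish embryos exposed statically from 6 to 120 hpf at 28C, one per well, 0.64% DMSO final. Brain malformation scored at 120 hpf by brightfield as present/absent; dead embryos not scored.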

Measured: AC50

O=C(O)C(F)(F)C(F)(F)C(F)(F)C(F)(F)C(F)(F)C(F)(F)C(F)(F)C(F)(F)C(F)(F)C(F)F
active: [3] 37 µM | [5] 28.8 µM | [7] 14.9 µM
inactive: [1] | [2] | [4] | [6] | [8] | [9]

OCCCC(F)(F)C(F)(F)C(F)(F)F
not listed: [3] | [11] | [12] | [13]
inactive: all other assays above

FC(F)(F)C(F)(F)CNCC(F)(F)C(F)(F)F
active: [9] 0.00275 µM
not listed: [10] | [11] | [12] | [13]
inactive: all other assays above

O=C(O)C(F)(F)C(F)(F)C(F)F
not listed: [3] | [10] | [11] | [12] | [13]
inactive: all other assays above

C=C(C)C(=O)OCC(F)(F)C(F)(F)C(F)(F)C(F)(F)C(F)(F)C(F)(F)C(F)(F)F
not listed: [3] | [10] | [11] | [12] | [13]
inactive: all other assays above

C=CC(F)(F)C(F)(F)C(F)(F)C(F)(F)C(F)(F)C(F)(F)C(F)(F)C(F)(F)F
not listed: [3] | [10] | [12] | [13]
inactive: all other assays above

C=CC(F)(F)C(F)(F)C(F)(F)C(F)(F)C(F)(F)C(F)(F)C(F)(F)C(F)(F)C=C
active: [5] 10.3 µM
inactive: [1] | [2] | [4] | [10]

FC(F)(F)C(F)(F)C(F)(F)C(F)(F)C(F)(F)C(F)(F)CCS
inactive: [6] | [7] | [8] | [9]

C=C(C)C(=O)OCCC(F)(F)C(F)(F)C(F)(F)C(F)(F)C(F)(C(F)(F)F)C(F)(F)F
not listed: [3] | [10] | [11] | [13]
inactive: all other assays above

NC(=O)C(F)(F)C(F)(F)C(F)(F)C(F)(F)F
not listed: [3] | [10] | [11] | [12] | [13]
inactive: all other assays above

CCCCCCCCC(F)(F)C(F)(F)C(F)(F)C(F)(F)C(F)(F)C(F)(F)F
not listed: [3] | [10] | [11] | [12] | [13]
inactive: all other assays above

FC(F)(F)C(F)(F)C(F)(F)N(C(F)(F)C(F)(F)C(F)(F)F)C(F)(F)C(F)(F)C(F)(F)F
not listed: [3] | [10] | [12] | [13]
inactive: all other assays above

OCC(F)(F)C(F)(F)C(F)(F)C(F)(F)C(F)(F)C(F)(F)F
active: [5] 112 µM | [7] 84.7 µM
not listed: [3] | [10] | [12] | [13]
inactive: all other assays above

FC1CC(F)(F)C(F)(F)C1(F)F (stereo not drawn)
inactive: [1] | [2] | [4] | [13] | [5]

O=C(O)C(F)(OC(F)(F)C(F)(OC(F)(F)C(F)(F)C(F)(F)F)C(F)(F)F)C(F)(F)F (stereo not drawn)
not listed: [3] | [10] | [11] | [13]
inactive: all other assays above
